tested on: HepG2; test: GSK_TCMDC: Percent inhibition of human HepG2 cell line. Test compounds present at 10uM.; assay type: functional

| SMILES | Inhibition [%] |
| --- | --- |
| CC(=O)Nc1nc(C(=O)Nc2ccc(-c3ccc(-c4nc5ccccc5[nH]4)cc3)cc2)cs1 | 38 |
| CCOc1cc(Cc2cnc(N)nc2N)cc(OCC)c1OCCCCC(=O)OC | 0 |
| CCN(CC)Cc1cc(Nc2ccnc3cc(Cl)ccc23)ccc1O.Cl.Cl.Cl | 0 |
| Cc1[nH]c(C)c(-c2ccc(-c3cccc(C(F)(F)F)c3)nc2)c(=O)c1Br | 28 |
| Cl.OC(c1ccccc1)C1CN(CCC2CC3CCC2C3)CCC1(O)c1ccccc1 (centres undefined) | 0 |
| Cc1cccc2nc(-c3ccc(-c4ccc(CN5CCCCC5)cc4)cc3)[nH]c12.O=C(O)C(F)(F)F | 27 |
| COCCNC(=O)C(CNC(=O)c1ccc2c(c1)OCO2)NC(=O)c1ccc(-c2ccccc2)cc1 (centres undefined) | 14 |
| Br.Oc1ccccc1CCNC1CCc2ccccc2C1 (centres undefined) | 0 |
| Cc1cccc2nc(-c3ccc(-c4cccc(CNCCCNS(C)(=O)=O)c4)s3)[nH]c12.O=C(O)C(F)(F)F | 20 |
| O=C(Nc1cccc(-c2cccc(-c3nc4ccccc4[nH]3)c2)c1)Nc1ccc2c(c1)OCO2 | 25 |
| Cc1ccc2[nH]c(C)cc(=NN=Cc3ccccc3Cl)c2c1 | 6 |
| Cl.NC(=O)c1cnc2cc(-c3ccoc3)ccc2c1Nc1ccc(NC(=O)Nc2ccccc2Cl)cc1 | 39 |
| Nc1ncc(-c2cn[nH]c2)cc1-c1nc2ccc(Cl)cc2[nH]1 | 46 |
| CCn1ccc2c(N3CCCS3(=O)=O)cc(C(=O)N[C@@H](Cc3ccccc3)[C@H](O)CNC3CCCCC3)cc21 | 0 |

Source: ChEMBL document CHEMBL1157539, “Thousands of chemical starting points for antimalarial lead identification” (Nature, 2010)
